Experimental data as given in PubChem BioAssay (EPA / NIEHS).
Records with an inconclusive call do not appear. Active and inactive are the calls of the source. How the source made its calls, unless noted: active means hit-call score of the fitted dose curve at least 0.9, where 1 is the maximum; inconclusive means response in the unintended direction; inactive means score below 0.9.

Key:
[1] = TOX21_p53_BLA_p2_viability: Viability Assessment in the Tox21 HCT-116 p53 Agonism Beta-lactamase Assay, Phase 2 (AID 2283591);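 further: compound exposure lasted 16 h at 37 °C; actives lower the ATP signal meaning cytotoxicity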
How it was run: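 HCT-116 p53-bla cells (4000/well) rested 5 h at 37C, then received compounds in DMSO (217-fold dilution) for 16 h at 37C, 5% CO2. After the CCF4 read, CellTiter-Glo was added; ATP luminescence was read after 30 min at room temperature.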

[2] = target: Cellular tumor antigen p53 (Homo sapiens) (UniProt P04637); assay: TOX21_p53_BLA_p2_ratio: Tox21 HCT-116 p53 Agonism Beta-lactamase Assay, Ratio, Phase 2 (AID 2283592)
Chain of Cellular tumor antigen p53 (Homo sapiens) (P04637 whole entry, looked up): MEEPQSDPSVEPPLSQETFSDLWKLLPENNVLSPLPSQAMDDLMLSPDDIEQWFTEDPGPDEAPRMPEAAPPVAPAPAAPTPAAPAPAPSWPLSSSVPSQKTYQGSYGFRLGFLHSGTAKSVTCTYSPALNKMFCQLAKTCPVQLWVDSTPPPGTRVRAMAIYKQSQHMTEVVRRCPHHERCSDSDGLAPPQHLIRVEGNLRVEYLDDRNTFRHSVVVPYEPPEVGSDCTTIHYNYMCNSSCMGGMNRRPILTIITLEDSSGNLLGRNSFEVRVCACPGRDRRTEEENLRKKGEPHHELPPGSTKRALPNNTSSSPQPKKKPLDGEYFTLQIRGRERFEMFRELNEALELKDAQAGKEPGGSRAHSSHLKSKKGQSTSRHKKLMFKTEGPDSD
How it was run: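 Read-out is the blue/green (460/530 nm, 405 nm excitation) ratio after 2 h CCF4-AM loading, fitted as gain versus DMSO. Compounds, pinned at 217-fold dilution from DMSO stocks, stayed 16 h on HCT-116 beta-lactamase reporter cells seeded 5 h earlier.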

[3] = TOX21_p53_BLA_p3_viability: Viability Assessment in the Tox21 HCT-116 p53 Agonism Beta-lactamase Assay, Phase 3 (AID 2283593);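 further: cells exposed to compound for 16 h before reading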
How it was run: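 HCT-116 cells (4000/well) rested 5 h at 37C, then got DMSO compounds by pin tool (217-fold dilution) for 16 h at 37C, 5% CO2. After the bla read, CellTiter-Glo was added and luminescence read at 30 min, room temperature.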

[4] = target: Cellular tumor antigen p53 (Homo sapiens) (UniProt P04637); assay: TOX21_p53_BLA_p3_ratio: Tox21 HCT-116 p53 Agonism Beta-lactamase Assay, Ratio, Phase 3 (AID 2283596)
How it was run: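 Cells were seeded at 4000/well, rested 5 h at 37C, then dosed with DMSO compound solutions (217-fold dilution) for 16 h. CCF4-AM substrate was loaded for 2 h at room temperature, and the 460/530 nm emission ratio was fitted for gain of signal versus DMSO.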

[5] = target: Cellular tumor antigen p53 (Homo sapiens) (UniProt P04637); assay: TOX21_p53_BLA_p5_ratio: Tox21 HCT-116 p53 Agonism Beta-lactamase Assay, Ratio, Phase 5 (AID 2283599)
How it was run: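 HCT-116 cells carrying a p53-inducible beta-lactamase reporter were seeded at 4000 cells/well and dosed after 5 h with compound in DMSO (217-fold dilution). After 16 h at 37C, CCF4-AM substrate was added for 2 h, and the 460/530 nm emission ratio was scored as gain-of-signal versus DMSO.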

[6] = target: Cellular tumor antigen p53 (Homo sapiens) (UniProt P04637); assay: TOX21_p53_BLA_p4_ratio: Tox21 HCT-116 p53 Agonism Beta-lactamase Assay, Ratio, Phase 4 (AID 2283601)
How it was run: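 HCT116 cells carrying an inducible beta-lactamase reporter were plated at 4000 cells/well, rested 5 h, then exposed to compounds in DMSO (217-fold dilution) for 16 h at 37C. CCF4-AM substrate was loaded 2 h at room temperature; 460/530 nm emission ratio scored gain-of-signal versus DMSO.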

[7] = TOX21_p53_BLA_p5_viability: Viability Assessment in the Tox21 HCT-116 p53 Agonism Beta-lactamase Assay, Phase 5 (AID 2283600)
How it was run: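 Viability came from CellTiter-Glo ATP luminescence, read after 30 min at room temperature. Before this, HCT-116 p53-bla cells (4000/well) had 16 hours of compound exposure at 37C, with DMSO stocks diluted 217-fold on transfer.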

[8] = ACEA_ER_AUC_viability: ACEA Biosciences xCELLigence Real-Time Cell Analysis on Estrogen Receptor Agonism for Viability (AID 2283782);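 further: hit means loss of impedance signal meaning reduced cell growth or viability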
How it was run: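 Continuous-exposure impedance cell analysis uses T-47D cells in charcoal-stripped serum, eight 1:4 dilutions topping at 100 uM final, biological duplicate. Area under the growth curve at 80 h is fitted against DMSO baseline.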

[9] = CCTE_Harrill_HTTr_Viability_MCF7: CCTE's 6-hour Cell Viability Assessment for the High-Throughput Transcriptomics (HTTr) Platform, in MCF-7 cells cultured in DMEM + 10% fetal bovine serum, Harrill Lab (AID 2284010; active means hit-call score of the fitted dose curve at least 0.9, where 1 is the maximum; inactive means score below 0.9)
How it was run: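 Eight-point concentration series, six-hour exposure. Propidium iodide exclusion imaged to assess membrane integrity as a cytotoxicity readout; bidirectional fitting was done with DMSO as negative control and activity baseline.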

[10] = CCTE_Harrill_HTTr_Apoptosis_MCF7: CCTE's 6-hour Apoptosis Assessment for the High-Throughput Transcriptomics (HTTr) Platform, in MCF-7 cells cultured in DMEM + 10% fetal bovine serum, Harrill Lab (AID 2284011; active means hit-call score of the fitted dose curve at least 0.9, where 1 is the maximum; inactive means score below 0.9)
How it was run: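 High-content imaging of CellEvent Caspase 3/7 Green signal follows a six-hour exposure, with eight concentrations per chemical. MCF-7 cells grown in DMEM plus 10% fetal bovine serum; activity fitted in both directions against DMSO.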

[11] = CCTE_Harrill_HTTr_CellCount_MCF7: CCTE's Cell Proliferation Assessment for the High-Throughput Transcriptomics (HTTr) Platform, Harrill Lab (AID 2284012);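 further: count of Hoechst-stained nuclei per well by high-content imaging in MCF-7 cells; cells exposed to compound for six hours; intended direction is loss of nuclei count meaning fewer cells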
How it was run: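 For this full-screen endpoint, MCF-7 cultures received eight compound dilutions for six hours. Well nuclei counts from Hoechst imaging were analyzed relative to DMSO.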

THRA (gene 7067) = THRA (gene 7067) (UniProt P10827); assay: TOX21_TRA_COA_Antagonist_Followup_ratio: Tox21 Thyroid Hormone Receptor alpha Antagonism through Coactivator Recruitment Follow-Up Assay, Ratio (AID 2283953)
Chain of THRA (gene 7067) (P10827 whole entry, looked up, the tested form may be a part): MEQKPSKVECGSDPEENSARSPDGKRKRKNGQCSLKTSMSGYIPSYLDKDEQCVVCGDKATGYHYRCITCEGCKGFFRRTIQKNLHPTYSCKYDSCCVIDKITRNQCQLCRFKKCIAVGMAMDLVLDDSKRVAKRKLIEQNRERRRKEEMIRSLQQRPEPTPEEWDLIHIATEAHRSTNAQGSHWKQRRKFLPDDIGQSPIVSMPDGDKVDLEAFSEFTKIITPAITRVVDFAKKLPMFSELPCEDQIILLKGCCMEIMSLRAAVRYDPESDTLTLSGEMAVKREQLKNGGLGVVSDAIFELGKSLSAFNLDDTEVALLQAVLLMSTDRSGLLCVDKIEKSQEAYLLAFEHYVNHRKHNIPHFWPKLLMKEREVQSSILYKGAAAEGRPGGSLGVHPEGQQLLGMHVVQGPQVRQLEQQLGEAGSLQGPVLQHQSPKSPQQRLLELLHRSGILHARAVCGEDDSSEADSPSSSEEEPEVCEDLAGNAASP
How it was run: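 We measured antagonism of T3-type coactivator recruitment using a TR-FRET ratio (emission 520 and 495 nm) between a Tb-labelled anti-GST antibody on TRα LBD (2.5 nM) and SRC-2 peptide (200 nM). Activity was scaled between DMSO and T3 wells.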

[12] = TOX21_TRB_BLA_Antagonist_Followup_viability: Viability Assessment in the Tox21 Thyroid Hormone Receptor beta Antagonism Beta-lactamase (BLA) Follow-Up Assay (AID 2283961)
How it was run: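 ATP-based CellTiter-Glo luminescence (30 min, room temperature) run in the same wells as the TRβ-bla readout. Cells: GeneBLAzer HEK293T expressing GAL4-TRβ LBD, exposed 18 h at 37C to compounds at 11 concentrations in triplicate, stripped-serum medium.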

[13] = TOX21_TR_RXR_BLA_Antagonist_Followup_viability: Viability Assessment in the Tox21 Thyroid Hormone Receptor beta Retinoid X Receptor alpha (RXRa) Antagonism Beta-lactamase (BLA) Follow-Up Assay (AID 2283979)
How it was run: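 RXRa-UAS-bla HEK293T cells seeded 2,500/well in phenol red-free DMEM with 2% charcoal-stripped FBS, attached 5 h, then exposed to compounds at 11 concentrations in triplicate for 16 h at 37C/5% CO2. Viability read by CellTiter-Glo ATP luminescence; bidirectional fit versus DMSO.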

Measured: outcome

CO[C@@]1(NC(=O)CSCC#N)C(=O)N2C(C(=O)O)=C(CSc3nnnn3C)CS[C@@H]21
inactive: [1] | [2] | [3] | [4] | [5] | [6]

COC(=O)N/N=C/c1c[n+]([O-])c2ccccc2[n+]1[O-]
inactive: [1] | [2] | [3] | [4] | [5] | [6]

C[C@H](NCCc1ccc(O)cc1)[C@H](O)c1ccc(O)cc1
inactive: [1] | [2] | [3] | [4] | [5] | [6]

CCCCCCCC/C=C/CCCOC(C)=O
inactive: [1] | [2] | [3] | [4] | [5] | [7] | [6] | [8]

CCN(CC)CCC(=O)N1c2ccccc2Sc2ccc(Cl)cc21
inactive: [1] | [2] | [3] | [4] | [5] | [6]

COC1=C(C(=O)O)N2C(=O)[C@@H](NC(=O)[C@H](N)C3=CCC=CC3)[C@H]2SC1
inactive: [1] | [2] | [3] | [4] | [5] | [6]

CCCCCCCCCCCCCCCC(=O)OC(C)C
inactive: [1] | [2] | [3] | [4] | [5] | [6]

FC(F)(F)C(Cl)Br (stereo unspecified)
inactive: [1] | [2] | [3] | [4] | [5] | [6]

CCN1CCCC1CNC(=O)c1cc(S(=O)(=O)CC)ccc1OC (stereo unspecified)
inactive: [1] | [2] | [3] | [4] | [5] | [6]

O=C(OOC(=O)c1ccccc1)c1ccccc1
not listed: [8] | THRA (gene 7067) | [12] | [13]
inactive: all other assays above

COc1ccc2cc([C@H](C)C(=O)O)ccc2c1
not listed: [7] | [11] | THRA (gene 7067) | [12] | [13]
inactive: all other assays above

Cc1cc2nc(N)sc2cc1C
inactive: [1] | [2] | [3] | [4] | [5] | [7] | [6]

CC1(C)S[C@@H]2[C@H](NC(=O)C(N)c3ccccc3)C(=O)N2[C@H]1C(=O)OC1OC(=O)c2ccccc21 (stereo partly specified)
not listed: [7] | [8] | [9] | [10] | [11]
inactive: all other assays above
